Source: PubChem BioAssay (NCI)
Compounds without any hit were thinned out: in the full panel of roughly 79,000, 15% have a hit. The source made the active and inactive calls. Cut-off read from the data, not from the text of the source: active = growth inhibition above about 70%; inactive = the rest.

What was measured:
[1] = NCI Yeast Anticancer Drug Screen. Data for the rad52 strain (AID 147);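 note: 0% = growth of vehicle-treated control cultures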; conditions: S. cerevisiae rad52 mutant growth inhibition, hits give high values
Summary of the method: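 Genetically altered yeast (DNA damage repair defect) treated with compound; inhibition calculated relative to vehicle.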

[2] = NCI Yeast Anticancer Drug Screen. Data for the wt1 strain (AID 149);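 note: 0% = growth of vehicle-treated wt1 cultures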; conditions: S. cerevisiae wt1 strain (SPY 50644) growth inhibition, hits give high values
Summary of the method: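 Measured: growth of wt1 yeast under compound versus vehicle treatment, reported as inhibition.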

[3] = NCI Yeast Anticancer Drug Screen. Data for the rad50EPP+ strain (AID 151);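 note: 0% = growth of vehicle-treated control cultures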; conditions: S. cerevisiae rad50 mutant strain, hits give high values
Summary of the method: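 Strain rad50EPP+; compound exposure; % growth inhibition vs vehicle.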

[4] = NCI Yeast Anticancer Drug Screen. Data for the rad50 strain (AID 155);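 note: 0% = growth of vehicle-only cultures of the same strain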; conditions: S. cerevisiae rad50 strain growth inhibition, hits give high values
Summary of the method: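 Growth of the mutant yeast was measured after compound exposure and referenced to vehicle-treated cultures.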

[5] = NCI Yeast Anticancer Drug Screen. Data for the mec2-1 strain (AID 157); conditions: S. cerevisiae mec2-1 strain, hits give high values
Summary of the method: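 Cells of the genetically defined mec2-1 yeast strain are incubated with test compound. Inhibition of growth is calculated against vehicle-treated controls.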

[6] = NCI Yeast Anticancer Drug Screen. Data for the rad14 strain (AID 159);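 note: 0% = growth of vehicle-treated control cultures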; conditions: S. cerevisiae rad14 strain growth inhibition, hits give high values
Summary of the method: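 Here, inhibition of yeast growth was measured after compound exposure, using a strain with a genetic defect in DNA damage repair and vehicle-treated cultures as the reference.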

[7] = NCI Yeast Anticancer Drug Screen. Data for the sgs1 mgt1 strain (AID 161);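 note: 0% = growth of cultures given vehicle only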; conditions: S. cerevisiae sgs1 mgt1 strain, hits give high values
Summary of the method: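 Genetically altered yeast, compound exposure, growth inhibition relative to vehicle.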

[8] = NCI Yeast Anticancer Drug Screen. Data for the CLN2oe strain (AID 163);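 note: 0% = growth of vehicle-only control cultures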; conditions: S. cerevisiae CLN2oe strain, hits give high values
Summary of the method: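 Strain altered in cell-cycle control, incubated with compound; growth compared to solvent-treated controls.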

[9] = NCI Yeast Anticancer Drug Screen. Data for the cln2 rad14 strain (AID 165);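 note: 0% = growth equal to vehicle treated cultures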; conditions: S. cerevisiae cln2 rad14 strain, hits give high values
Summary of the method: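 The screen exposed genetically defined yeast (cln2 rad14) to test compounds and scored growth inhibition relative to vehicle-treated controls.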

[10] = NCI Yeast Anticancer Drug Screen. Data for the bub3 strain (AID 167); conditions: S. cerevisiae bub3 mutant strain, hits give high values
Summary of the method: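 Whole-cell yeast assay. The mutant strain was incubated with compounds, and growth inhibition was determined by comparison with vehicle-treated cells.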

[11] = NCI Yeast Anticancer Drug Screen. Data for the wt2 strain (AID 169);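 note: 0% = growth of vehicle-treated yeast cultures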; conditions: S. cerevisiae wt2 strain growth inhibition, hits give high values
Summary of the method: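 Steps: yeast strain treated with compound; growth recorded; inhibition calculated relative to cultures given vehicle alone.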

[12] = NCI Yeast Anticancer Drug Screen. Data for the mlh1 strain (AID 171);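 note: 0% = growth of vehicle-treated control cultures of the same strain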; conditions: S. cerevisiae mlh1 strain growth inhibition, hits give high values
Summary of the method: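 Yeast screen: mutant strain plus compound, growth scored against vehicle control wells.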

[13] = NCI Yeast Anticancer Drug Screen. Data for the sgs1 strain (AID 173);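 note: 0% = growth of vehicle-only control cultures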; conditions: S. cerevisiae sgs1 mutant, hits give high values
Summary of the method: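 Inhibition of yeast growth served as the measure. The mutant strain was treated with each compound, and growth was normalised to cultures receiving vehicle alone.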

[14] = NCI Yeast Anticancer Drug Screen. Data for the mlh1 rad18 strain (AID 175); conditions: S. cerevisiae mlh1 rad18 strain growth inhibition, hits give high values
Summary of the method: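 Compound-treated yeast growth, normalised to vehicle controls. Strain bears defined DNA repair mutations.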

[15] = NCI Yeast Anticancer Drug Screen. Data for the rad18 strain (AID 177); conditions: S. cerevisiae rad18 mutant growth inhibition, hits give high values
Summary of the method: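 Inhibition values reflect reduced yeast growth compared with vehicle-treated controls, using a strain engineered with a DNA damage repair defect.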

[16] = at 5.0 µM (retest, dose inferred, filed as 0.5)
[17] = at 50.0 µM (retest, dose inferred, filed as 5.0)

Measured: growth inhibition

CCOC(=O)C(NC(=O)CC)(N1CCN(c2cc3c(cc2F)c(=O)c(C(=O)O)cn3C2CC2)CC1)C(F)(F)F (stereo not drawn)
active: [1]; at 33.0 µM 91% | [1]; at 100.0 µM 97% | [4]; at 33.0 µM 90% | [4]; at 50.0 µM 91.5% | [4]; at 100.0 µM 97% | [5]; at 50.0 µM 84.1% | [5]; at 100.0 µM 96% | [6]; at 100.0 µM 91% | [8]; at 100.0 µM 86% | [10]; at 50.0 µM 79.1% | [10]; at 100.0 µM 91% | [11]; at 100.0 µM 84% | [12]; at 100.0 µM 85% | [13]; at 100.0 µM 88% | [14]; at 50.0 µM 74.5% | [15]; at 100.0 µM 91%
inactive: [1]; at 1.2 µM 0% | [1]; at 3.7 µM 3% | [1]; at 11.0 µM 44% | [2]; at 1.2 µM -2% | [2]; at 3.7 µM 1% | [2]; at 11.0 µM 0% | [2]; at 33.0 µM 14% | [2]; at 100.0 µM 66% | [3]; at 1.2 µM -1% | [3]; at 3.7 µM 1% | [3]; at 11.0 µM 3% | [3]; at 33.0 µM 3% | [3]; at 100.0 µM 11% | [4]; at 1.2 µM 0% | [4]; at 3.7 µM 5% | [4]; [16] -10% | [4]; at 11.0 µM 47% | [4]; [17] 61% | [5]; at 1.2 µM -1% | [5]; at 3.7 µM -5% | [5]; [16] 0% | [5]; at 11.0 µM 1% | [5]; at 33.0 µM 47% | [5]; [17] 6% | [6]; at 1.2 µM 0% | [6]; at 3.7 µM 2% | [6]; at 11.0 µM 6% | [6]; at 33.0 µM 29% | [7]; [16] -2% | [7]; [17] 15% | [7]; at 50.0 µM 28.6% | [8]; at 1.2 µM 1% | [8]; at 3.7 µM 3% | [8]; at 11.0 µM -3% | [8]; at 33.0 µM 21% | [9]; [16] 1% | [9]; [17] -1% | [9]; at 50.0 µM 45.6% | [10]; at 1.2 µM -40% | [10]; at 3.7 µM 0% | [10]; [16] -14% | [10]; at 11.0 µM 0% | [10]; at 33.0 µM 18% | [10]; [17] 2% | [11]; at 1.2 µM -1% | [11]; at 3.7 µM -4% | [11]; at 11.0 µM -2% | [11]; at 33.0 µM 10% | [12]; at 1.2 µM -1% | [12]; at 3.7 µM 0% | [12]; at 11.0 µM 0% | [12]; at 33.0 µM 16% | [13]; at 1.2 µM 0% | [13]; at 3.7 µM 1% | [13]; at 11.0 µM 4% | [13]; at 33.0 µM 28% | [14]; [16] -3% | [14]; [17] 21% | [15]; at 1.2 µM -2% | [15]; at 3.7 µM -2% | [15]; at 11.0 µM 0% | [15]; at 33.0 µM 23%
